# DRD3 antagonist = D3 dopamine receptor (human) antagonism. P35462. 360,000 tested, 2.5% active. max response, negative = inhibition, %. D3R cells, DiscoveRx beta-arrestin luminescence, antagonist mode; hits give low values; in the data active means max response below about -50%; inconclusive means no clear call, values can overlap the other calls
#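 Cells expressing the human receptor were seeded at 1500 cells/well, incubated overnight at 37 degrees C in 5% CO2, then exposed to library compounds with dopamine controls for 90 minutes at 37 degrees C before luminescent detection.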
# D1 potentiator = enhances dopamine response at the human D1 receptor. 360,000 tested, 0.036% active. HEK293 TREx D1 cells, calcium flux, dopamine EC20 potentiation. P21728. potentiation, % at 10 µM; in the data active means potentiation above about 30%
# Target sequence (P21728 whole entry, looked up): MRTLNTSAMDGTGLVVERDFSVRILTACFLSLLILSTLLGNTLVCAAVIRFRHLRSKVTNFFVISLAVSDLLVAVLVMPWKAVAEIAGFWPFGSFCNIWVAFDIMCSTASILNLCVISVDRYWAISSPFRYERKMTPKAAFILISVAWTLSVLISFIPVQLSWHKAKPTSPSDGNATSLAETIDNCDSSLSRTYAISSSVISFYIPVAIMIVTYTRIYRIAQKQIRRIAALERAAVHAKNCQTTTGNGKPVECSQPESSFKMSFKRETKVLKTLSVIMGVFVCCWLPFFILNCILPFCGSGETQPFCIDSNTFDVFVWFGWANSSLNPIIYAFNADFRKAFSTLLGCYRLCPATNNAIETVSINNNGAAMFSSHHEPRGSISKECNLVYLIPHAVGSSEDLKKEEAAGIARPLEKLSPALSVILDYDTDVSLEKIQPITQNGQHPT
# D3 ag = activates the human D3 dopamine receptor; P35462; D3R DiscoveRx beta-arrestin cells, luminescence, 90 min; max activation, %; 410,000 tested, 0.58% active; in the data active means max activation above about 30%
#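 Cells at 1500/well, incubated overnight, then treated with pinned compounds (dopamine as control) for 90 min at 37 degrees C. DiscoveRx reagent added for 30 - 60 minutes at room temperature; luminescence read.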
# D1 antag = blocks dopamine activation of the human D1 receptor. P21728. HEK293 TREx D1 cells, calcium flux, dopamine EC80; hits give low values. activity change, negative = inhibition, % at 10 µM. 360,000 tested, 3.2% active. AID 504652; in the data active means activity change below about -30%
#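 Inducible Hek293 Trex D1 cells (tetracycline, overnight, 30 C). Calcium dye 30–90 min RT. Antagonist mode: EC80 dopamine added after 180 s compound read.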
# D1 ag = agonists of human D1 dopamine receptor. P21728. HEK293 T-REx D1 cells, calcium flux, agonist mode. activation, % at 2 µM. 360,000 tested, 1% active. AID 504660; in the data active means activation above about 30%
#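 Inducible HEK293 T-REx D1 cells, force-coupled to calcium signalling, were plated at 4000 cells/well with tetracycline and held overnight at 30 C. After no-wash calcium dye loading, compound-evoked calcium rise over 180 s flagged agonists.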
# Numbers stand for hits; – = inactive; ? = inconclusive; · = not tested or not shown. Most compounds without a hit are left out; they make up all but 6.1% or so of the library.
SMILES,DRD3 antagonist,D1 potentiator,D3 ag,D1 antag,D1 ag
CS(=O)(=O)c1ccc(C(=O)OCC(=O)NC(=O)C2COc3ccccc3O2)cc1[N+](=O)[O-] (stereo not given),–,·,–,·,·
N#Cc1ccc(OCCOCCNC2CCCC2)cc1,-50,–,–,–,–
COC(=O)Cn1c(=NC(=O)c2ccc3c(c2)OCCO3)sc2ccccc21,·,–,–,–,–
O=C(COC(=O)c1cc(S(=O)(=O)N2CCCCC2)ccc1N1CCOCC1)NCCc1ccc(F)cc1,–,–,–,–,–
Cc1cccc(S(=O)(=O)NC(=O)C2(C)CCN2C(=O)Cc2ccccc2)c1 (stereo not given),–,·,–,·,·
Cc1c(/C=N/n2cnnc2)c2ccccc2n1CCOc1ccc(Cl)cc1,–,–,–,–,–
COc1ccc(NC(=O)CCNS(=O)(=O)c2ccc(Cl)c([N+](=O)[O-])c2)cc1S(N)(=O)=O,–,·,–,–,–
C=CCSc1nnc(C)c(/C=C/Nc2ccc(Cl)cc2)n1,–,–,–,–,74
COc1cccc(CN(C)C(=O)C23CC4CC(CC(C4)C2)C3)c1,–,–,–,-34.3,–
Cc1cc(N2C(=O)CC(N3CCN(C(c4ccccc4)c4ccccc4)CC3)C2=O)no1 (stereo not given),-55,–,–,–,–
COc1cccc(C(=O)O[C@H]2[C@H](Cc3ccccc3)NS(=O)(=O)[C@H]3C[C@@H]4C=C[C@]23O4)c1,-52,·,–,·,·
O=C1N(Cc2cccc(Cl)c2)C[C@@H]2C[C@@H](c3cccc4ncccc34)N3CCC[C@@]123,–,–,–,-35,–
Cc1cccc(NC(=O)Cn2cc(C(=O)C3CCCCC3)c3ccccc32)c1,·,–,–,-30,–
O=C(NCCN1CCN(C(=O)c2c(F)cccc2F)CC1)C(=O)Nc1ccc(Cl)cc1,–,–,–,–,–
COc1ccc(-c2nn3c(-c4ccc(F)cc4)nnc3s2)cc1,–,–,–,–,–
COC(=O)c1ccc(NC(=S)N2CCN(Cc3ccccc3)CC2)cc1,–,–,–,-42.7,–
Cc1cc(C(=O)N2CCCC(CO)(Cc3ccc(F)cc3)C2)c(C)o1 (stereo not given),–,–,–,–,–
COc1cc(C(=O)NCCOc2ccccc2)c(Br)c(OC)c1OC,–,–,–,–,–
COc1ccccc1/C=N/NC(=O)c1ccc(N(C)S(=O)(=O)c2ccccc2)cc1,–,–,–,–,–
CCN1C(=O)C(CC(=O)Nc2ccc(OC)cc2)N(CCc2ccc(OC)cc2)C1=S (stereo not given),–,–,–,-33.0,–
OC(CN1CCCCC1)Cn1c2ccccc2c2cc(Br)ccc21 (stereo not given),–,–,–,-62.9,44.5
CCOC(=O)C1CCN(Cc2cnc(Oc3ccc(Cl)cc3C)s2)CC1,-58.3,·,–,·,·
N#Cc1c(-c2ccccc2Cl)cc(C2CC2)nc1N,–,–,–,–,99.2
O=C(CN1CCN(Cc2ccc(Cl)cc2)C1=O)NCCCN1CCOCC1,–,–,–,–,–
COCCn1c(N)c(C(=O)NS(=O)(=O)c2ccc(C)cc2)c(=O)[nH]c1=O,–,–,–,-31.8,–
SMILES,DRD3 antagonist,D1 potentiator,D3 ag,D1 antag,D1 ag
CC1CCCN(C(=O)c2cc3c(Cl)nc4ccccc4c3s2)C1 (stereo not given),·,–,–,–,–
CCCC(C)C(=O)Nc1ncc(S(=O)(=O)c2ccc([N+](=O)[O-])cc2)s1 (stereo not given),–,–,–,-68,59
O=C(CCS(=O)(=O)Cc1ccc(Cl)cc1)NCCCN1CCN(c2ccccc2F)CC1,-70,–,–,-59,51
O=C(CCN1CCN(c2ccc(Cl)cc2)CC1)Nc1nccs1,-66,–,–,–,–
COc1ccccc1C1CCN(Cc2cccc(C(=O)N3CCC(O)CC3)c2)CC1,-110.3,–,–,–,–
C/C=C1\C(OC2OC(CO)C(O)C(O)C2O)OC=C(C(=O)OC)C1CC(=O)OCC1C(C)C(OC(=O)CC2C(C(=O)OC)=COC(OC3OC(CO)C(O)C(O)C3O)/C2=C\C)CC1C(CO)CO (stereo not given),–,–,–,-31,–
O=C(CNCc1ccc(Cl)cc1)Nc1ccc(C(=O)N2CCCCCC2)cc1,-65,–,–,–,–
CC(O)CNc1nc2sc3c(c2c(=O)n1CCc1ccccc1)CCCCC3 (stereo not given),–,–,–,–,–
COc1ccccc1CNC(=O)COC(=O)C1=COCCO1,–,–,–,-66,–
O=[N+]([O-])c1ccc(N/N=C/c2cccc(O)c2O)cc1,-50.3,–,–,–,–
COc1ccc(NS(=O)(=O)c2csc(C(N)=O)c2)cc1,–,–,–,–,–
CCc1nnc(SC(CC)C(=O)Nc2ccc(OC)c(Cl)c2)c2cc3occc3n12 (stereo not given),·,–,–,–,–
CCOc1ccc(-c2oc3cc(Cl)ccc3c(=O)c2O)cc1OC,·,–,–,–,95.8
CC1(c2ccc([N+](=O)[O-])cc2)NC(=O)N(CC(=O)c2ccc3c(c2)OCO3)C1=O (stereo not given),–,–,–,–,34.1
O=C(CCN1CCN(c2ccccn2)CC1)Nc1ccc(F)cc1,?,–,–,–,–
COc1ccc(-n2nc(C(=O)N3CCN(c4cccc(C)c4)C(C)C3)c3c4ccccc4n(C)c3c2=O)cc1Cl (stereo not given),·,–,–,–,–
COCCCNC(=O)c1c(NC(=O)c2cc(=O)c3ccccc3o2)sc2c1CCCC2,·,–,–,–,–
CCCOc1ccc(NC(=O)CC2C(=O)N(CC)C(=S)N2CCCN2CCN(Cc3ccccc3)CC2)cc1 (stereo not given),–,–,–,-33.9,–
CC(C)CCn1c(-c2nonc2N)nc2ccccc21,-51.2,–,–,-33.2,–
CC(Cc1cccs1)NC(=S)Nc1ccc(Cl)c(Cl)c1 (stereo not given),–,–,–,–,–
N#Cc1c(C(F)(F)F)cc(-c2ccc(F)cc2)nc1SCC(=O)Nc1ccccc1,·,–,–,–,–
CCOc1c(Cl)cc(CNc2ccc(S(N)(=O)=O)cc2)cc1OC,–,–,–,-41.4,–
CC1(c2ccc(OC(F)F)cc2)NC(=O)N(CC(=O)c2ccc3c(c2)OCO3)C1=O (stereo not given),–,–,–,-43.2,46.5
CCCCc1c(CCC)c(=N)c2ccccc2n1C,-73,–,–,–,–
COc1ccc([C@H]2CC(=O)C=C(c3cccc(C(C)C)c3)C2)cc1,-60.8,–,–,–,–
SMILES,DRD3 antagonist,D1 potentiator,D3 ag,D1 antag,D1 ag
COc1nc(Cl)cn(-c2ccc(C)cc2)c1=O,–,–,–,–,–
CC(C)(C)OC(=O)N1CCC(c2c(C(=O)N3CCN(c4ccccc4F)CC3)cnn2C(C)(C)C)CC1,·,–,–,–,–
COC(Cn1c2c(c3cc(C)ccc31)CCCC2NCc1ccccc1)OC (stereo not given),-76,–,–,–,–
O=C(Nc1ccccc1)OC(CN1CCCCC1)C(F)(F)F (stereo not given),–,–,–,–,–
CCOC(=O)c1nn(C)c(C)c1Cl,-71,–,–,-44,–
CC[C@H](C)Cc1cn([C@@H](CCCN=C(NC(=O)OC(C)(C)C)NC(=O)OC(C)(C)C)C(=O)NCCCCCCCCCCC(=O)N2CCN(C(=O)OC(C)(C)C)CC2)nn1,–,–,–,–,–
Cc1ccc(NC(=S)NCc2ccc(F)cc2)cc1,–,·,–,·,·
CCCCN(CC)CCNC(=O)CCn1cnc2onc(-c3ccc(F)cc3)c2c1=O,·,–,–,–,32
Cc1ccccc1OCc1nc2ccccc2c(=O)n1/N=C/c1cccc([N+](=O)[O-])c1,–,–,–,-32.0,–
